For five molecules, composite z-score and z-score results are on record in PubChem BioAssay.

Structures are written as SMILES. Activity calls are given as the source filed them. Unless noted, the rule behind the calls is not given here.

The nature of assay [1]: compounds binding Alexa647 anti-His antibody – biochemical, small-molecule microarray, 635 nm fluorescence, artefact control for SMM control protein annotation, primary screen (AID 1128).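 Note: score merges feature fluorescence with signal-to-noise for each printed compound spot.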 As to conditions: higher = more signal.
Assay [2] relates to Human papillomavirus type 1a E7 protein (residues 1-88). Put plainly: HPV1a E7 small-molecule binders, primary screen, biochemical, small-molecule microarray, residues 1-88, 635 nm (AID 1129). As to conditions: small-molecule microarray binding, fluorescence 635 nm; higher = more signal.
Assay [3] addresses Focal adhesion kinase 1 (Homo sapiens) (UniProt Q05397). Put plainly: PTK2 protein binding on printed compound slides – biochemical, small-molecule microarray, 635/667 nm fluorescence, BSA, DTT, primary screen (AID 1130).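 Note: composite of spot emission at 667 nm and signal to noise over triplicate slides.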 As to conditions: 635 nm fluorescence, higher = more signal.
Assay [4] deals with Fibrinogen (Alexa647-labelled). In words: Alexa647-fibrinogen binding to printed small molecules – biochemical, small-molecule microarray, 635/667 nm fluorescence, artefact control for SMM control-protein annotation, profiling panel (AID 1131).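 Note: z-score merges 667 nm fluorescence with per-spot signal-to-noise over triplicate slides.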 As to conditions: fibrinogen-A647 binding fluorescence, higher = more signal.
In assay [5] the target is Follistatin (Homo sapiens) (UniProt P19883). In words: FST protein binding to printed compounds – biochemical, small-molecule microarray, 635/667 nm fluorescence, primary screen (AID 1132). As to conditions: 635 nm fluorescence, higher = more signal.
Follistatin (Homo sapiens), sequence (P19883 whole entry, looked up): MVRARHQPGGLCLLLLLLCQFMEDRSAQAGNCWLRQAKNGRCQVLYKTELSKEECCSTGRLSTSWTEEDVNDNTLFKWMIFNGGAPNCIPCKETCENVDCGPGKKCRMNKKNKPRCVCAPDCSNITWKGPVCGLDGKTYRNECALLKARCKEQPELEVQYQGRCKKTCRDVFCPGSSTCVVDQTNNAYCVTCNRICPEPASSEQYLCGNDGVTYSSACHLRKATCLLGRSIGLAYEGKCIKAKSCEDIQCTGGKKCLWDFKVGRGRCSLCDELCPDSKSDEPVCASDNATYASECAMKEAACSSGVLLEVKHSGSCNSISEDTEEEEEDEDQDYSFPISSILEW
Assay [6] deals with Fibroblast growth factor 2 (Homo sapiens) (UniProt P09038). In words: basic fibroblast growth factor binding to printed compounds – biochemical, small-molecule microarray, 635/667 nm fluorescence, primary screen (AID 1133). As to conditions: FGF2, fluorescence 635/667, higher = more signal.
Fibroblast growth factor 2 (Homo sapiens), sequence (P09038 whole entry, looked up): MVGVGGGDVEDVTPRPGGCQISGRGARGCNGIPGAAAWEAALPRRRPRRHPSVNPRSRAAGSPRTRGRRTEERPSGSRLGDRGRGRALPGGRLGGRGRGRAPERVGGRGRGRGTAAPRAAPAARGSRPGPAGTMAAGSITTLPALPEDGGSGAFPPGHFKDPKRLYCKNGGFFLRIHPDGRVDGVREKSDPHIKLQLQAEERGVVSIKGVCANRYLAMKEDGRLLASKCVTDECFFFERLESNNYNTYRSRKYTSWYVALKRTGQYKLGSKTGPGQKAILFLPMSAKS
Assay [7] in a line: JC-1 mitochondrial potential readout, lung cancer cells – cell-based, A549, JC-1 fluorescence, basal, 24 h, 100 nL, profiling panel (AID 1138).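 Note: A549 lung adenocarcinoma cells under basal conditions with no added stimulus; test concentration not given here.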 As to conditions: higher = more signal.
The next assay deals with Lefty1. In words: Lefty1 protein binding to printed compounds – biochemical, small-molecule microarray, 635/667 nm fluorescence, primary screen (AID 1139). As to conditions: fluorescence 635/667, higher = more signal.
Assay [8] deals with wheat germ agglutinin (Triticum aestivum), Alexa647-labelled. Put plainly: Alexa647-WGA lectin binding to printed small molecules – biochemical, small-molecule microarray, 635/667 nm fluorescence, artefact control for SMM control-protein annotation, profiling panel (AID 1140).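 Note: score merges 667 nm feature emission with signal to noise over triplicate slides.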 As to conditions: WGA-A647 binding, 635 nm fluorescence, higher = more signal.
Assay [9] has as its target Luciferin 4-monooxygenase (Photinus pyralis) (UniProt P08659). In words: inhibition of purified Photinus pyralis luciferase – biochemical, luminescence, purified enzyme, 2006 set, primary screen (AID 1141).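 Note: cell-free assay with purified firefly luciferase at 100 ng per well in PBS; test concentration not given here.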 As to conditions: purified firefly luciferase, SteadyGlo luminescence, 30 min; higher = more signal, called active from +8 up or from −8 down.
Assay [10] has as its system Wnt5a (protein binding on small-molecule microarray). Put plainly: small molecules binding Wnt5a protein – biophysical, small-molecule microarray, 635/667 nm fluorescence, primary screen (AID 1142).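 Note: fluorescence read at 667 nm with signal to noise per printed feature.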 As to conditions: 635 nm fluorescence, higher = more signal.
Assay [11] in a line: ATP-based viability of Huh7 replicon cells – cell-based, CellTiter-Glo luminescence, basal, 48 h, cytotoxicity control for HCV replication inhibitor project, primary screen (AID 1143).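 Note: Huh7 hepatoma cells carrying a hepatitis C replication reporter with no stimulus; test concentration not given here.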 As to conditions: higher = more signal, called active from +8 up or from −8 down.
Assay [12] can be described thus: Pseudomonas biofilm growth suppression – PAO1 strain, BacTiter-Glo luminescence, LB-PBS, primary screen (AID 1144). As to conditions: P. aeruginosa PAO1 biofilm, 12 h, higher = more signal.
Assay [13] is described as follows: basal CRE-LacZ reporter activity in PC12 – cell-based, unstimulated, primary screen (AID 1145). As to conditions: no forskolin, luminescence, 4.5 h, higher = more signal, called active from +8 up or from −8 down.
The nature of assay [14]: forskolin-driven CRE-LacZ activity in PC12 – cell-based, CRE-LacZ reporter, forskolin-stimulated, primary screen (AID 1146).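 Note: PC12 cells with 6xCRE LacZ reporter stimulated by forskolin 10 µM; beta-galactosidase reporter signal reflecting CREB driven transcription.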 As to conditions: luminescence, 4.5 h, higher = more signal, called active from +8 up or from −8 down.
Assay [15] concerns the target Streptavidin (Streptomyces avidinii) (UniProt P22629). Put plainly: compounds binding control protein streptavidin – biophysical, small-molecule microarray, 635/667 nm fluorescence, artefact control for SMM compound annotation, primary screen (AID 1147).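 Note: signal reflects streptavidin binding to arrayed compounds as a control protein.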 As to conditions: higher = more signal.
The nature of assay [16]: probe aInhba binding on compound microarray – biochemical, small-molecule microarray, 635/667 nm fluorescence, primary screen (AID 1148).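 Note: score merges 667nm spot fluorescence with signal-to-noise for antibody binding to printed compounds.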 As to conditions: higher = more signal.
Assay [17] addresses Torsin-1A (Homo sapiens) (UniProt O14656). In words: TOR1A wild-type binding on microarray – cell lysate, small-molecule microarray, lysate, 635/667 nm, primary screen (AID 1149). As to conditions: COS7 hTOR1A-WT lysate, 635 nm fluorescence, higher = more signal.
Assay [18] has the same target. Put plainly: torsin A mutant lysate binding on microarrays – cell lysate, small-molecule microarray, COS7 lysate, 635/667 nm fluorescence, primary screen (AID 1150).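 Note: score pools 667 nm emission and signal to noise measuring lysate protein binding.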 As to conditions: COS7 hTOR1A mutant lysate, 635 nm fluorescence, higher = more signal.
For assay [19], the system named is Sonic hedgehog protein (Shh). In words: Sonic hedgehog microarray binding compounds – biochemical, small-molecule microarray, 635/667 nm fluorescence, primary screen (AID 1151).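 Note: Shh protein binding to compounds spotted on small-molecule microarray slides; score combines spot fluorescence intensity with signal-to-noise across triplicate slides.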 As to conditions: 635 nm fluorescence, higher = more signal.

Luciferin 4-monooxygenase (Photinus pyralis), sequence (P08659 whole entry, looked up): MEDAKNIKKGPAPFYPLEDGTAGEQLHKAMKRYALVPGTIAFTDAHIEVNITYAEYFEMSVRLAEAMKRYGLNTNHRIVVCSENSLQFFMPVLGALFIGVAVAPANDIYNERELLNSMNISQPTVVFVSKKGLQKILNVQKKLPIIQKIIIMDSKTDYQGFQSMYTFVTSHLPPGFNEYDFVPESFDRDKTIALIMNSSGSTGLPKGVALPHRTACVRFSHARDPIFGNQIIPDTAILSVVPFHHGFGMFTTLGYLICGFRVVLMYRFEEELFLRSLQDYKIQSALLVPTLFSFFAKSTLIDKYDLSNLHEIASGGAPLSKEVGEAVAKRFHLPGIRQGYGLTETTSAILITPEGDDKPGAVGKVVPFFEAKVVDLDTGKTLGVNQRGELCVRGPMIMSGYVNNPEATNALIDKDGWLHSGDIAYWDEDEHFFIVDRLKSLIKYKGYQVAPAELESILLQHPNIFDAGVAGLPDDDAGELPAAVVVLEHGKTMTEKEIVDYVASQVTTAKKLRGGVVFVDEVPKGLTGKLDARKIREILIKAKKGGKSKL
Streptavidin (Streptomyces avidinii), sequence (P22629 whole entry, looked up): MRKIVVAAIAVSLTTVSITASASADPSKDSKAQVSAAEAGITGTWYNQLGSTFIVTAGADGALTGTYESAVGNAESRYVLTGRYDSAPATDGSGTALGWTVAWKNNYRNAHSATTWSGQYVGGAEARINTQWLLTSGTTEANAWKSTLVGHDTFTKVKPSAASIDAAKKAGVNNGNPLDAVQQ
Torsin-1A (Homo sapiens), sequence (O14656 whole entry, looked up): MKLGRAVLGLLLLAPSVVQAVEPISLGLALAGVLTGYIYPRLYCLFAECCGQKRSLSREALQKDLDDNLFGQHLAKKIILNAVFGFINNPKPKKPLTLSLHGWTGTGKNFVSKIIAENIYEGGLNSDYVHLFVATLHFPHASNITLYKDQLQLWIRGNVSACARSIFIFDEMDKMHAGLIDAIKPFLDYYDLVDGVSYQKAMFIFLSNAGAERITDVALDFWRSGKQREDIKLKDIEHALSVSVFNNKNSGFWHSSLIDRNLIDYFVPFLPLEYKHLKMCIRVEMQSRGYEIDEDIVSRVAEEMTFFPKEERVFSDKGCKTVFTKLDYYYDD
Focal adhesion kinase 1 (Homo sapiens), sequence (Q05397 whole entry, looked up): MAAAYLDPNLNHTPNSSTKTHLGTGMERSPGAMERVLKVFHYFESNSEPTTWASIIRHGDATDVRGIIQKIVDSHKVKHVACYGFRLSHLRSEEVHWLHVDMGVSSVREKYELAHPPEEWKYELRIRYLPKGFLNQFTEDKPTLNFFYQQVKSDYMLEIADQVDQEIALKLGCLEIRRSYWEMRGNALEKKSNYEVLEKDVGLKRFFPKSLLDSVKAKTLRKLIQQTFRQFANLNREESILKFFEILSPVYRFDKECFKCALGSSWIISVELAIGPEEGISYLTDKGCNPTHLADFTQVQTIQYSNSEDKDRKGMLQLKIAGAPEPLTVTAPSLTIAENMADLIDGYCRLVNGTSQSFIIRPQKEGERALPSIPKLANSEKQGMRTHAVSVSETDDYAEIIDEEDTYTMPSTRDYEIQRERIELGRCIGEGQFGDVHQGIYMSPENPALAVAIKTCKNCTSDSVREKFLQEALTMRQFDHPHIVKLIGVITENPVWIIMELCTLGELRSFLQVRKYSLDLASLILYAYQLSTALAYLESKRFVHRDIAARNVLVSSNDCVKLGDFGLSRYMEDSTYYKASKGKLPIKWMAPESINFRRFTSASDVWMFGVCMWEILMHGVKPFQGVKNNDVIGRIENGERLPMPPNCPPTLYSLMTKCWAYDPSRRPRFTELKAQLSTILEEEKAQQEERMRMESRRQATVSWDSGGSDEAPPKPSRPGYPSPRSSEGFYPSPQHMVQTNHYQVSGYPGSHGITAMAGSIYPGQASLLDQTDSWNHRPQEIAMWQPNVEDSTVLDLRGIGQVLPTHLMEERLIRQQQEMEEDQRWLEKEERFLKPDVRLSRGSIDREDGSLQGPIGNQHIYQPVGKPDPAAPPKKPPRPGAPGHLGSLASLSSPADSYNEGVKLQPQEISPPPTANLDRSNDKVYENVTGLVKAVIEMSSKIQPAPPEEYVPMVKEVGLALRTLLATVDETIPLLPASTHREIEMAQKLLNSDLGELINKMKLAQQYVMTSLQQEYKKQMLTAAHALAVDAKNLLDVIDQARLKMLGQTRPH

`C=C(CCCC)/C(=C/C[C@H](OC(C)=O)c1ccccc1OCCO)c1cc(C(=O)OC)ccc1OC`: the composite z-score in assay [1] was -0.33; in assay [2], 0.0376; in assay [3], -0.0155; in [4] it was -0.438; in assay [5], 0.0341; in [6], -0.196. Moreover, the composite z-score was 0.0742 in the assay on Lefty1; -0.4 in [8]; 0.0205 in assay [10]; -0.24 in [15]; -0.157 in assay [16]; -0.266 with Torsin-1A (Homo sapiens) [17]. Also, the composite z-score with Torsin-1A (Homo sapiens) [18] is -0.174; in [19] it was 0.199. The z-score in [7] was 1.39; in assay [9], -0.687 (inactive); in assay [11] it was -3.83 (inactive); in assay [12] it was 0.437 (inactive); in assay [13], 13.3 (active); in assay [14], -0.671 (inactive).

Consider `COCCOC(=O)N1C(=O)[C@@]2(c3cc(C#CCC(C(=O)OC)C(=O)OC)ccc31)[C@H](C(=O)Nc1nc3ccccc3s1)[C@H]1C(=O)O[C@H](c3ccccc3)[C@H](c3ccccc3)N1[C@@H]2c1ccccc1OCCO`, for which the composite z-score came to 1.41 in assay [1]; 1.22 in assay [2]; 0.714 in assay [3]; 0.965 in assay [4]; 0.602 in assay [5]; 0.579 in [6]. In addition, the composite z-score with Lefty1 amounted to 0.275; in assay [8], 1.2; in assay [10] it was 0.346; in assay [15], 0.487; in assay [16], 0.0711; with Torsin-1A (Homo sapiens) [17], 0.776. The composite z-score in the assay with Torsin-1A (Homo sapiens) [18] was 0.456; in assay [19], 1.13. In addition, the z-score in [7] is -2.07; in assay [9], -1.56 (inactive); in assay [11] it was -3.81 (inactive); in assay [12], -1.12 (inactive); in [13] it was -0.141 (inactive); in assay [14], 0.401 (inactive).

As to `COc1ccc(CCNC(=O)[C@@]2(Sc3ccc(C)cc3)CC(=O)N(C3Cc4ccccc4C3)[C@@H]2c2ccc(CO)cc2I)cc1`, the composite z-score in assay [1] was 1.13; in assay [2] it was 0.255; in [3], 0.235; in assay [4] it was -0.716; in [5], -0.816; in [6], -0.944. In addition, the composite z-score with Lefty1 is -1.04; in [8], -0.176; in [10], -0.234; in assay [15] it was -0.814; in [16], -0.196; in the assay with Torsin-1A (Homo sapiens) [17], -0.27. For the same molecule, the figures for the composite z-score (in the assay with Torsin-1A (Homo sapiens) [18]; in assay [19]) were 0.0598 and -0.862, respectively. Besides, the z-score in assay [7] is 1.43; in assay [9] it was -0.704 (inactive); in assay [11] it was -1.23 (inactive); in assay [12] it was 0.74 (inactive); in assay [13], 0.649 (inactive); in [14], 1.82 (inactive).

Take `CCCC#C[Si](O[C@H](CC)c1cn(Cc2cccc(Cl)c2)nn1)(C(C)C)C(C)C`: the composite z-score in assay [1] is 0.849; in assay [2], 0.87; in assay [3], -0.442; in assay [4] it was 0.684; in assay [5] it was 0.357; in [6], 0.54. Moreover, the composite z-score came to 0.467 in the assay on Lefty1; 0.686 in assay [8]; 0.227 in [10]; 0.379 in assay [15]; 0.192 in assay [16]; 0.882 with Torsin-1A (Homo sapiens) [17]. The composite z-score was 0.244 with Torsin-1A (Homo sapiens) [18] and 0.773 in assay [19]. The z-score is -0.264 in assay [7]; -0.786 (inactive) in assay [9]; -1 (inactive) in assay [11]; -0.618 (inactive) in assay [12]; -0.505 (inactive) in assay [13]; -0.558 (inactive) in assay [14].

For the molecule `O=C(c1ccccc1)N1C(=O)[C@]2(COC(c3ccc(OCCCO)cc3)=N2)Cc2ccccc21`, the composite z-score in assay [1] is 3.28; in assay [2], 1.2; in [3], 0.628; in [4], 0.988; in assay [5], 1.4; in [6], 1.1. In addition, the composite z-score in the assay with Lefty1 stood at 0.443; in assay [8] it was 1.12; in assay [10], 0.363; in assay [15] it was 0.532; in [16], 0.249; with Torsin-1A (Homo sapiens) [17], 0.273. The composite z-score in the assay with Torsin-1A (Homo sapiens) [18] is 0.87; in assay [19], 0.658. Moreover, the z-score in [7] was -0.345; in assay [9], -1.19 (inactive); in assay [11] it was -3.03 (inactive); in assay [12] it was -0.382 (inactive); in [13], 1.03 (inactive); in [14] it was 0.822 (inactive).
